High-throughput results from PubChem.
This is a sample that favours compounds with a hit; in the whole collection about 2.3% have one here.
M1 antag: human M1 muscarinic receptor antagonists, primary screen, CHO-K1 cells, Fluo-8 calcium fluorescence, 1536-well | actives 1.3% (n = 360,000) | inhibition, % at 3 µM | AID 588852, 2011 | CHO-K1 hM1, ACh EC80 antagonist | Muscarinic acetylcholine receptor M1 (Homo sapiens), P11229;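 active means percent inhibition above its own plate's cutoff, namely the mean of that plate's compound wells plus 3 SD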;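 further: peak over basal fluorescence ratio during 140 s after agonist addition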
Target sequence (P11229 whole entry, looked up): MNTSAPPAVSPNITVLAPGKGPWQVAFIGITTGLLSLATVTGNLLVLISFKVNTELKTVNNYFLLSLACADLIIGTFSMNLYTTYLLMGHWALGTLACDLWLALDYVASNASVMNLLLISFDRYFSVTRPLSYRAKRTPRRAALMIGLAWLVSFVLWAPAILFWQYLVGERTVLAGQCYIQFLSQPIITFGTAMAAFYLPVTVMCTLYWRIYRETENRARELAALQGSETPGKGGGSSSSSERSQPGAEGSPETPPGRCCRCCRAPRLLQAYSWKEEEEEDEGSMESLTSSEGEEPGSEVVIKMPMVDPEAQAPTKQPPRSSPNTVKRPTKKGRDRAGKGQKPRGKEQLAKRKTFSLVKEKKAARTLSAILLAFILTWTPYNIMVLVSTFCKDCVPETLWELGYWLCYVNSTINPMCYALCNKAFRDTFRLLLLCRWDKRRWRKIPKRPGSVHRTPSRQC
CHO-K1 Ca ag: counter-screen for M1 agonists: effect in parental CHO-K1 cells | Fluo-8 calcium fluorescence; scaled to maximal ATP response, vehicle zero | activation, % at 3 µM | actives 0.48% (n = 360,000) | AID 602248, 2012; in the data active means activation above about 15%;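 further: untransfected CHO-K1 host cells lacking M1 receptor as counterscreen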
M1 PAM: human M1 muscarinic receptor positive allosteric modulators, primary screen, CHO-K1 cells, Fluo-8 calcium fluorescence, 1536-well | CHO-K1 hM1, ACh EC20; 0% = ACh EC20, 100% = maximal ACh | activation, % at 3 µM | actives 0.088% (n = 360,000); in the data active means activation above about 19%, passing the limit was not always enough
M1 PAM parental: nonselective calcium activators in parental CHO-K1 cells, primary screen, counter-screen for M1 PAM project, cell-based, Fluo-8 calcium fluorescence, full deck, 1536-well; ATP EC20; 0% at ATP EC20, 100% at ATP max; activation, % at 3 µM; actives 0.02% (n = 360,000);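 active means activation above the run cutoff, the mean activation of all test compounds plus 3 SD, cut at about 40% in these data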;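 further: peak over basal fluorescence ratio in a 140 s read after ATP addition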
M1 ag: human M1 muscarinic receptor agonists, primary screen, Fluo-8 calcium fluorescence, CHO-K1 cells, HTS; CHO-K1 hM1, agonist mode; 0% DMSO, 100% acetylcholine EC100; activation, % at 3 µM; actives 0.33% (n = 360,000); AID 588814, 2011;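 active means activation above the run's mean compound activation plus 3 SD, cut at about 16% in these data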;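 further: peak over basal fluorescence ratio within a 140 s kinetic read after compound addition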
CHO-K1 Ca antag: M1 antagonist counterscreen hit in parental CHO-K1 cells; inhibition, % at 3 µM; actives 0.6% (n = 360,000); AID 602250; ATP-induced calcium, Fluo-8 fluorescence;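 active means inhibition above a per-plate cutoff, the plate's mean sample inhibition plus 3 SD, cut at about 24% in these data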
Numbers stand for hits; n = inactive.

SMILES	M1 antag	CHO-K1 Ca ag	M1 PAM	M1 PAM parental	M1 ag	CHO-K1 Ca antag
COc1ccc(C2CC(=O)Oc3c(C(C)C)ccc(C)c32)cc1 (stereo not drawn)	n	n	n	n	18.1	n
C[C@@H]1CN([C@H](C)CO)C(=O)CCCn2cc(nn2)CO[C@H]1CN(C)S(=O)(=O)c1ccc(F)cc1	n	n	n	n	n	26.0
CCC(C(=O)OCC(=O)C1(O)CCC2C3CCC4=CC(=O)CCC4(C)C3C(O)CC21C)C(C)C (stereo not drawn)	84.0	n	n	n	n	n
C=CCNC(=O)/C(=C/c1cccc([N+](=O)[O-])c1)NC(=O)c1ccco1	n	15	n	n	n	n
S=C(Nc1ccc(Oc2ccccc2)cc1)NC1CCCCCC1	29	n	n	n	n	n
O=C(Cc1ccc(F)cc1)Nc1nc(-c2ccc(F)cc2)cs1	34.9	n	n	n	n	n
O=C(N/N=C/c1cc([N+](=O)[O-])c(N2CCOCC2)cc1N1CCOCC1)c1cccnc1	n	21	n	n	n	n
O=C(NCc1ccccc1F)c1cccc(S(=O)(=O)N2CCCCCC2)c1	n	n	n	n	n	n
CCCCn1nnnc1C(CC)N1CCN(C/C=C/c2ccccc2)CC1 (stereo not drawn)	n	n	n	n	n	n
COCc1cccc(-c2csc(C(C)(O)c3ccccc3)n2)c1 (stereo not drawn)	n	n	n	n	n	n
CCN(CC)CCNC(=O)C1(O)c2cc(Br)ccc2NC(=O)N1c1ccccc1 (stereo not drawn)	n	n	n	n	n	n
N#CC(c1ccc(O)cc1)c1ncc(C(F)(F)F)cc1Cl (stereo not drawn)	n	n	n	n	n	n
CC(=O)CCc1ccc(OCCCCN2CCC(Cc3ccccc3)CC2)cc1	60	n	n	n	n	n
CCOC(=O)/C=C1\SCC(=O)N1CC(=O)NC(C)C	n	n	n	n	n	n
CCCS(=O)(=O)NC(=O)C1(C)CCCN(C(=O)c2cc3ccccc3s2)C1 (stereo not drawn)	n	n	n	n	n	n
Cc1ccc(SCC(=O)Nc2ccc(N3CCOCC3)cc2)c(C)c1	n	n	n	n	n	n
COc1ccc(-n2nnnc2C(c2ccccc2)N2CCN(C/C=C/c3ccccc3)CC2)cc1 (stereo not drawn)	68	n	n	n	n	n
Fc1ccc(-c2cn(-c3ccccc3)c3[n+]2CCS3)cc1	n	n	n	n	n	n
CC(C)(O)C#Cc1ccc([C@@H]2C[C@H]3CN(c4ccccc4)C(=O)[C@]34CCCN24)s1	42.0	n	n	n	n	n
Nc1c(C(=O)O)sc2nc3c(cc12)CCCC3	n	16	n	n	n	n
O=C(CCN1C(=O)c2ccccc2C1=O)N(CCO)Cc1ccccc1	101.5	n	n	n	n	n
O=C(O)C1CCC(C(=O)O)SS1 (stereo not drawn)	n	n	n	n	n	n
Clc1ccc2c(c1)C(N1CCNCC1)Cc1ccccc1S2 (stereo not drawn)	87	n	n	n	n	n
Cc1noc(NS(=O)(=O)c2ccc(NC(=O)c3ccccc3NS(=O)(=O)c3ccc(F)cc3)cc2)c1C	n	n	n	n	n	n
O=C(NCCCNC(=O)c1c(F)cccc1F)c1c(F)cccc1F	n	n	n	n	n	n
COc1ccc(C(=O)Nc2ccccc2Cc2ccccc2)c(OC)c1	n	n	n	51.8	n	n
